DAX1 inh-1: DAX1 (NR0B1) inhibitors on StAR promoter, primary screen, cell-based, luminescence, SF-1 (NR5A1), full-length DAX-1; 1.1% of 370,000 active; inhibition, % at 6.8 µM; HEK293T StAR-luciferase reporter, SF-1/DAX-1 repression relief;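 active = inhibition above the mean over all tested compounds plus 3 SD, cut at about 3.6% in these data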;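 also: higher inhibition means more luminescence from relief of DAX-1 repression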
DAX1 inh-2: DAX1 (NR0B1) inhibitors, primary screen, cell-based, HEK293, Gal4-DAX1, luciferase luminescence; 0.99% of 340,000 active; Nuclear receptor subfamily 0 group B member 1 (Homo sapiens), P51843; HEK293 Gal4-DAX1 luciferase reporter; inhibition, % at 6.75 µM; AID 504766, 2011;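 active = inhibition above the mean over all tested compounds plus 3 SD, cut at about 4.2% in these data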;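 also: inhibition shows as a rise in luminescence from relieved DAX1 repression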
ssDAF-12 act: S. stercoralis DAF-12 nuclear receptor activators, primary screen, cell-based, luminescence, HEK293, GRIP1 co-expression, lit1-tk-luc. Nuclear hormone receptor DAF-12 (Strongyloides stercoralis). HEK293 ssDAF-12/GRIP1 lit1-tk-luc reporter; % of 3 µM dafachronic acid response. 1% of 370,000 active. activation, % at 6.8 µM;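 active = activation above the mean over all tested compounds plus 3 SD, cut at about 0.9% in these data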
hcDAF-12 act: H. contortus DAF-12 nuclear receptor activators, primary screen, cell-based, luminescence, HEK293, lit1-tk-luc reporter | HEK293 hcDAF-12 lit1-tk-luc reporter; 0% DMSO, 100% Δ7-dafachronic acid | activation, % at 6.8 µM | AID 652067, 2013 | 1.4% of 370,000 active;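 active = activation above the mean of all tested compounds plus 3 SD, cut at about 5.5% in these data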
SMARCA2 act: SMARCA2 (BRM) function activators, primary screen, cell-based, luminescence, high throughput. AID 652017, 2013. activation, % at 9.1 µM. 1% of 370,000 active. MG213 cells, MMTV-luciferase reporter, dexamethasone, overnight; in the data active = activation above about 7.8%
hgDAF12 agonist: H. glycines DAF-12 receptor agonists, primary screen, cell-based, luminescence, HEK293, GAL4 fusion, UAS-luciferase; Nuclear hormone receptor DAF-12 (Heterodera glycines), GAL4 fusion; HEK293 GAL4-hgDAF12 UAS-luciferase reporter, agonist luminescence; normalized to butyrate control; activation, % at 6.8 µM; 1.8% of 370,000 active; AID 687014, 2013;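 active = activation above a cutoff set at the mean of all screened compounds plus 3 SD, cut at about 10% in these data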
DAX1 inh confirm: DAX1 (NR0B1) inhibitors relieving SF-1 repression, confirmation, cell-based, luminescence, HEK293T, full-length DAX-1, SF-1 activated StAR promoter. HEK293T StAR-promoter luciferase reporter, SF-1/DAX-1 repression. inhibition, % at 6.8 µM. 87% of 2,400 active. shares compounds with DAX1 inh-1;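 active = inhibition above the average of every tested compound plus 3 SD, cut at about 3.8% in these data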
Target sequence (P51843 whole entry, looked up): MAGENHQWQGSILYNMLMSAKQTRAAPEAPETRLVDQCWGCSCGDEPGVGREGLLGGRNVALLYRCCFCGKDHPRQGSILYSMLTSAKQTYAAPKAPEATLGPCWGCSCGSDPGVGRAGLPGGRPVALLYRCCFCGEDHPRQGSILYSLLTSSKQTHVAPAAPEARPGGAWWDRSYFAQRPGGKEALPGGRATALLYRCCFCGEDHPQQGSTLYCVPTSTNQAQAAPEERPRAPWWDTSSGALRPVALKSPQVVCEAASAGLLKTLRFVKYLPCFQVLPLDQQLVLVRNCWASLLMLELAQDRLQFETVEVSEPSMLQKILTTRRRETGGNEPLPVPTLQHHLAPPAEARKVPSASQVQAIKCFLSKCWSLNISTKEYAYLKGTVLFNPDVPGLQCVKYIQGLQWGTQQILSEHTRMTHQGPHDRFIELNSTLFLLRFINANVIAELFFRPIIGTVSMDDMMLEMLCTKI
SF1 mutant ctr: StAR reporter signal changes without DAX1, counter-screen for DAX1 inhibitor project, cell-based, luminescence, AF-2 mutant SF-1, transactivation | shares compounds with DAX1 inh-1 | HEK293 StAR-luciferase, SF-1 AF2 mutant | inhibition, % at 6.8 µM | 78% of 2,400 active | AID 652136, 2013;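 active = inhibition above the mean of all tested compounds plus 3 SD, cut at about 3% in these data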
LXR ag: LXR agonists, Gal4 luciferase reporter, confirmation, counter-screen for hcDAF-12 agonist project, cell-based, luminescence, HEK293, H. contortus campaign. shares compounds with hcDAF-12 act. HEK293 Gal4-LXR tk-luc reporter, 24 h; normalized: DMSO 0%, positive control 100%. activation, % at 6.8 µM. 3,400 tested, under 10 active;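 active = mean percent activation of the reporter above a cutoff set as the average over tested compounds plus their standard deviation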
hcDAF12 ag: H. contortus DAF-12 receptor agonists, confirmation, cell-based, luminescence, HEK293, lit1-tk-luc, triplicate. shares compounds with hcDAF-12 act. HEK293 hcDAF-12 lit1-tk-luc reporter; % of Δ7-dafachronic acid response. activation, % at 6.8 µM. 61% of 3,400 active. AID 743032, 2013;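 active = mean activation across triplicate tests above the threshold derived from the earlier primary screen, cut at about 5.5% in these data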
hgDAF12 conf: H. glycines DAF-12 receptor agonists, confirmation, cell-based, luminescence, HEK293, GAL4-LBD fusion; shares compounds with hgDAF12 agonist; HEK293 GAL4-hgDAF12 luciferase reporter, agonist mode; percent of butyrate response; activation, % at 6.8 µM; 80% of 3,300 active;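 active = mean activation over triplicate wells above the hit cutoff derived from the earlier primary screen, cut at about 11% in these data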
LXRb DAF12 ctr: LXR agonists, Gal4 luciferase reporter, confirmation, counter-screen for hgDAF-12 agonist project, cell-based, luminescence, HEK293, H. glycines campaign. 24 h. activation, % at 6.8 µM. 3,300 tested, under 10 active. shares compounds with hgDAF12 agonist;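 active = mean activation of the triplicate above a set limit carried over from the primary screen, none filed active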
Numbers stand for hits; 0 = inactive; - = no result given. Hits are enriched below; roughly 4.8% of the tested compounds scored in any of these assays.

SMILES	DAX1 inh-1	DAX1 inh-2	ssDAF-12 act	hcDAF-12 act	SMARCA2 act	hgDAF12 agonist	DAX1 inh confirm	SF1 mutant ctr	LXR ag	hcDAF12 ag	hgDAF12 conf	LXRb DAF12 ctr
CC(=O)NCCN=C(C)c1sc2ccccc2c1O	0	0	0	0	0	0	-	-	-	-	-	-
COc1ccc2cc(-c3cc(C(=O)OCC(=O)Nc4c(C)n(C)n(-c5ccccc5)c4=O)c4ccccc4n3)ccc2c1	4.8	0	0	0	0	15	11	6.4	-	-	12	0
Cc1cccn2cc(-c3ccc(Cl)cc3)nc12	9.3	0	2.6	18	0	16	11	4.0	0	18	18	0
COc1ccc(-c2cn3cc(C)ccc3n2)cc1Br	6.9	0	1.2	13.5	0	19.7	18.8	8.2	0	6.5	20.3	0
CC(C)C(=O)Nc1ccc(C=C2C=Cc3ccccc32)cc1	5.5	-	0.9	0	0	17	8.8	5.0	-	-	20	0
COc1ccc(C2=Nc3ccccc3N(C(=O)c3ccc4ncccc4c3)C2C(=O)NC(C)(C)C)cc1 (configuration not stated)	5.5	-	1.3	11	0	23	11	5.8	0	12	15	0
CCN(CC)C(=O)C1CCCN(Cc2ccc3ccccc3c2)C1 (configuration not stated)	0	0	0	0	0	0	-	-	-	-	-	-
COc1cccc(CNc2ccc(Br)cn2)c1O	4.5	0	1.1	6.8	0	18.9	12.3	6.1	0	6.0	17.8	0
NS(=O)(=O)c1ccc(NC(=O)CSc2nc3ccccc3c(=O)n2-c2ccc(Br)cc2)cc1	0	-	0	0	0	0	-	-	-	-	-	-
C=CCNc1cccc2c1S(=O)(=O)N[C@H](C)CO2	0	-	0	0	0	0	-	-	-	-	-	-
COc1ccc(N2C(=O)c3ccccc3NC2(C)C)cc1	7.6	0	0	0	0	28	0	0	-	-	0	0
Cc1sc(N/N=C/c2cccnc2)nc1-c1ccccc1	0	0	0	0	0	0	-	-	-	-	-	-
COC(=O)[C@]12C[C@H](CC(=O)NCCCCc3ccccc3)C(=O)N(Cc3ccc(Cl)cc3Cl)C1=C[C@H](C(C)(C)C)O[C@@H]2C	0	-	0	0	0	0	-	-	-	-	-	-
CSc1ccc(/C=N/NC(=O)c2sccc2C)cc1	5.8	0	1.7	7.1	0	16	16	7.9	0	6.6	24	0
